Data from PubChem BioAssay (EPA / NIEHS).
Where “and” joins values, the source holds several entries; their conditions need not be identical. Equal entries are not always repeated. Where a structure was tested more than once in an assay, its records may differ in their call. Calls of active or inactive are those of the source. The calls were made as follows: active = hit-call score of the fitted dose curve at least 0.9, where 1 is the maximum; inactive = score below 0.9.

These molecules were tested on Vascular cell adhesion molecule 1 (VCAM1), VCAM1 (gene 7412) (assay: BSK_hDFCGF_VCAM1: BioMAP Diversity Plus: hDFCGF Assay for Vascular cell adhesion molecule 1 (VCAM1) Biomarker Activity (AID 2283065)). Conditions: primary human foreskin fibroblasts; actives raise or lower the signal.
Procedure: BSK_hDFCGF is a cell-based, multiplexed-readout assay that uses foreskin fibroblast, a human skin primary cell, with measurements taken at 24 hours after chemical dosing in a 96-well plate.BSK_hDFCGF_VCAM1 is an assay component measured in the BSK_hDFCGF assay. It measures VCAM-1 antibody related to regulation of gene expression using ELISA technology.Data from the assay component BSK_hDFCGF_VCAM1 was analyzed into 1 assay endpoint. This assay endpoint, BSK_hDFCGF_VCAM1, was analyzed with bidirectional fitting relative to DMSO as the negative control and baseline of activity. Using a type of binding reporter, gain or loss-of-signal activity can be used to understand changes in the signaling as they relate to the gene VCAM1. Furthermore, this assay endpoint can be referred to as a primary readout, because this assay has produced multiple assay endpoints where this one serves a signaling function. To generalize the intended target to other relatable targets, this assay endpoint is annotated to the cell adhesion molecules intended target family, where the subfamily is Immunoglobulin CAM.
The levels of cell surface (or secreted, indicated by the prefix "s") biomarker endpoints were measured by ELISA. Overt cytotoxicity to cells in confluent adherent cultures (all systems other than the BT system) was assessed by measuring total protein levels using sulforhodamine B (SRB) staining in parallel cultures at the time of biomarker measurements, indicated as SRB endpoints. For proliferation assays for adherent cell types, individual cell types are cultured at sub-confluence and relative cell numbers quantified by SRB staining at time points optimized for each system (48 h: 3C and CASM3C systems; 72 h: BT and HDF3CGF systems; 96 h: SAg system). SRB was performed by staining cells with 0.1% SRB after fixation with 10% TCA and reading wells at 560 nm.Viability and proliferation of PBMC (T cells) was quantified by Alamar Blue reduction for the SAg and BT systems. For PBMC viability (referred to as PBMC Cytotoxicity within the assay endpoint names), cells were plated (75,000/well in a 96-well plate) and then chemical samples added for 1 h before addition of activators, SEB and TSST-1 (20 ng/mL final concentration each). Cells were incubated for 90 h. Then, Alamar Blue (20 uL/well) (Invitrogen, Cat DAL1100) was added for 6 h, and the plates were read with a fluorescence microplate reader at 546/580 nm (excitation/emission). For PBMC proliferation, cells were plated and activated as above but incubated for only 16 h prior to addition of Alamar Blue. Plates were read after 6 h.

SMILES	outcome	AC50
CCCCCCCCCC/C=C/C1CC(=O)OC1=O (stereo not drawn)	inactive	
CC[N+](CC)(CC(=O)Nc1c(C)cccc1C)Cc1ccccc1 (tested in a mixture with another compound)	inactive	
CCCCC(CC)COC(=O)C=Cc1ccc(OC)cc1 (stereo not drawn)	inactive	
Cc1cccnc1	inactive	
Sc1nc2ccccc2s1	inactive	
CC(C)CC(=O)CC(C)CC(C)C (stereo not drawn)	inactive	
CC(C)C1OCCN1CCOC(=O)NCCCCCCNC(=O)OCCN1CCOC1C(C)C (stereo not drawn)	inactive	
COc1cc(CNC(=O)CCCC/C=C/C(C)C)ccc1O	inactive	0.384 µM (active)
COc1ccccc1Oc1c(NS(=O)(=O)c2ccc(C(C)(C)C)cc2)nc(-c2ncccn2)nc1OCCO	inactive	
Cc1c(C(N)=O)cc([N+](=O)[O-])cc1[N+](=O)[O-]	inactive	
CCCCCCCCCCCCCCCCCC[N+](C)(C)C		2.33 µM (active)
CC[N+](CC)(CC(=O)Nc1c(C)cccc1C)Cc1ccccc1	inactive	
CN(C)CCC(c1ccc(Cl)cc1)c1ccccn1 (stereo not drawn)	inactive	
O=[N+]([O-])c1cc(S(=O)(=O)Nc2ccccc2)ccc1Nc1ccccc1		32.4 µM (active) and 27 µM (active)
CCCCCCC(O)CCCCCCCCCCC(=O)OC (stereo not drawn)	inactive	
Oc1cccc2ccccc12	inactive	
COc1ccc(C(=O)c2ccccc2O)c(O)c1	inactive	
OC(C(F)(F)F)(C(F)(F)F)C(O)(C(F)(F)F)C(F)(F)F		13.2 µM (active) and 12.3 µM (active)
C1CN(CCOCCN2CCOCC2)CCO1	inactive	
CN(C)c1ccc(C(c2ccccc2)c2ccc(N(C)C)cc2)cc1	inactive	
CCCCCCCCCCC1CO1 (stereo not drawn)		25.7 µM (active)
CCC(C)=NO	inactive	
CN(C)Cc1cc(C(C)(C)C)c(O)c(C(C)(C)C)c1		12.1 µM (active) and 20 µM (active)
COC(=O)/C=C\C(=O)OC	inactive	
O=C(C(=O)c1ccccc1)c1ccccc1	inactive	
Cc1cc(-n2nc3ccc(Cl)cc3n2)c(O)c(C(C)(C)C)c1	inactive	
CCC[Si](OC(C)=O)(OC(C)=O)OC(C)=O	inactive	
